Among all 3,300 compounds or so, about 280 (8.5%) were called active. The entries come from a sample that favours actives as a whole. Unmarked numbers belong to inactive results.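 How the source made its calls: active means mean growth inhibition over the two runs of 50% or more; inactive means mean growth inhibition under 50%.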

The assay can be described thus: A549 NSCLC cell proliferation inhibitors – ATP luminescence, human non-small cell lung line, primary screen (AID 371).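 Further: compound exposure lasted 72 h before the ATP read; 0% = untreated cell signal and 100% = no luminescence left.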 The settings on record: at 10 µM, active compounds read high.
Consider `CN1CCc2nc(SCC(=O)OC(C)(C)C)c(C#N)cc2C1`, for which the growth inhibition was 25.1%. For the compound `CCN(CC)CCCC(C)N=C(c1ccccc1)c1c(O)n(C)c(=O)n(C)c1=O` (stereo unspecified), the growth inhibition was 7.06%. To `CC1=C(C(=O)OC(C)C)[C@]2(C(=O)N(CC(N)=O)c3ccccc32)C(C#N)=C(N)O1` belongs 5.06%; to `CC1CN=C(Nc2ccc(N(C)C)cc2)S1` (stereo unspecified), 0.47%; to `O=c1[nH]c(=O)n(Cc2ccco2)c(O)c1C=NCc1ccc2c(c1)OCO2`, 18.1%.

For `O=C(Nc1ccncc1)c1c(O)c2ccccc2n(Cc2ccccc2)c1=O`, the growth inhibition is 68.1% (active). On to `COc1cccc(-n2c(C)nc3ccccc3c2=O)c1`, for which the growth inhibition is 9.28%. In the case of `OCCOCC#CCN1CCOCC1` it was 0.81%. To `COc1ccc(C(=O)CN2CCOCC2)cc1F` belongs 16%. To `CCCCSP1(=S)NCCCO1` (stereo unspecified) belongs 19.6%; to `COc1cccc(CN2CCN(C(=O)COc3ccc4ccccc4c3)CC2)c1`, 33.9%.

For the compound `OC(Cc1ccccc1)(c1ccccc1)C1CN2CCC1CC2` (stereo unspecified), the growth inhibition was 34.4%. To `O=c1[nH]c(=O)n(C2CCCCC2)c(O)c1C=NCCCn1ccnc1` belongs 3.81%; to `Cc1ccc2c(c1)[C@@H]1CN(C)CC[C@@H]1N2C(=O)Nc1cccc(C(F)(F)F)c1`, 83% (active); to `CCCCC1(CN2CCCC2=O)C(=O)NC(=O)NC1=O`, 3.02%. In the case of `CC(=NCCO)c1c(O)n(C)c(=O)n(C)c1=O` it was -4.52%; in that of `C[C@@]1(CO)[C@H](O)CC[C@@]2(C)[C@H]1CC[C@H]1C[C@@H]3C[C@@]12CC[C@]3(O)CO`, 69.6% (active); in that of `COc1ccc2[nH]cc(CCN(C)C)c2c1`, 1.86%. To `Cc1c2ccncc2c(C)c2c1[nH]c1ccccc12` belongs 95% (active).

With `COCCOC(=O)C1=C(N)Oc2c(c(=O)oc3ccccc23)[C@@]12C(=O)Nc1ccccc12`, the growth inhibition is -4.66%. In the case of `CCN(CC)CCN=Cc1c(O)n(CCc2ccccc2)c(=O)[nH]c1=O` it was 2.4%. In the case of `C[C@H]1CCC/C=C/C2C[C@H](O)CC2[C@H](O)/C=C/C(=O)O1` (stereo partly specified) it was 76% (active).

For `CCCCSP1(=S)NCCCN1`, the growth inhibition is 2.57%. To `COc1ccc(C2SCC(=O)Nc3c2c(=O)[nH]n3C2CCCCCC2)cc1` (stereo unspecified) belongs 25.3%; to `CCC(=NCCOc1ccc(Cl)cc1)c1c(O)n(C)c(=O)n(C)c1=O`, 55.2% (active).

Turning to `CCN(CC)CCCNC(=O)c1c(O)c2ccccc2n(Cc2ccccc2)c1=O`, the growth inhibition is 91.6% (active). In the case of `C[C@H]1CCCC(=O)CCCCCc2cc(O)cc(O)c2C(=O)O1` it was 52.1% (active).

Turning to `CCOC(=O)c1cc(C)n(CCc2cnc[nH]2)c1C`, the growth inhibition was 9.02%.

As to `O=c1[nH]c(O)c(C=NC2CCN(Cc3ccccc3)CC2)c(=O)[nH]1`, the growth inhibition was 6%. To `CCC(=NCCN1CCCCC1)c1c(O)n(C)c(=O)n(C)c1=O` belongs -4.37%. In the case of `O=P(c1ccccc1)(c1ccccc1)N1CCCCC1` it was 8.66%.

Take `c1ccc2c(c1)[nH]c1cnccc12`: the growth inhibition is -5.8%. To `CN1CCc2c(c(N3CCCCC3)nc3n[nH]c(N)c23)C1` belongs 0.74%; to `O=C(COc1ccc2ccccc2c1)N1CCN(C2CCN(Cc3ccccc3)CC2)CC1`, 36.9%; to `CCCc1nc2ccccc2c(=O)n1-c1ccccc1OC`, -0.02%. To `CCN(CC)c1ccc(N=Cc2c(O)n(-c3ccccc3C)c(=O)[nH]c2=O)cc1` belongs 29.6%; to `CC1=NOC2(C)Nc3ncnn3C(c3ccccc3)C12` (stereo unspecified), 6.33%; to `CN1C[C@H](CNC(=O)OCc2ccccc2)C[C@@H]2c3cccc4c3c(cn4C)C[C@H]21`, 94.7% (active). To `CC[C@@H](CO)NC(=O)[C@@H]1C=C2c3cccc4c3c(cn4C)C[C@H]2N(C)C1` belongs 4.84%.

For the compound `CCCCCCn1c(O)c(C=NCCCn2ccnc2)c(=O)[nH]c1=O`, the growth inhibition is 7.84%.

Consider `CC1(C)CC(n2[nH]c(=O)c3c2NC(=O)CSC3c2ccccc2)CCO1` (stereo unspecified), for which the growth inhibition is 3.92%. To `O=c1[nH]c2ccccc2n1C1CCN(CCCC(c2ccc(F)cc2)c2ccc(F)cc2)CC1` belongs 93% (active). `O=c1[nH]c2ccccc2n1CCCN1CCC(n2c(=O)[nH]c3cc(Cl)ccc32)CC1`: the growth inhibition is 6%.

`CCOC(=O)[C@]1(C#N)[C@@H]2C=CC(C(C)=O)=CN2[C@@H](C(N)=O)[C@@H]1c1ccsc1`: the growth inhibition was 3.86%.

For the compound `Nc1ncc(P(=S)(N2CCOCC2)N2CCOCC2)s1`, the growth inhibition was 0.52%.

`COc1cccc(-n2c(O)c(C=NCCN3CCOCC3)c(=O)[nH]c2=O)c1`: the growth inhibition was -0.53%. In the case of `CCc1nc(N2CCNCC2)c(C#N)c2c1CSC(C)(C)C2` it was 49.5%.

As to `CCCCc1nc(N2CCNCC2)c(C#N)c2c1CSC(C)(C)C2`, the growth inhibition is 92% (active). In the case of `COc1ccc2c(c1)c(C(=O)O)c(C)n2CC(C)C` it was -2.88%; in that of `COC(=O)C(O)(c1c[nH]c2ccccc12)C(F)(F)F` (stereo unspecified), 0.63%. To `O=C(CN1CCN(CCO)CC1)Nc1ccc(Cl)cc1C(=O)c1ccccc1` belongs 13.2%; to `C=CCOC(=O)C1=C(C)OC(N)=C(C#N)C12C(=O)N(CN1CCOCC1)c1ccccc12` (stereo unspecified), 0.76%; to `O=c1[nH]c(=O)n(-c2cccc3ccccc23)c(O)c1C=NCCCn1ccnc1`, -5.79%.

Regarding `CCN(CC)CCN=C(C)c1c(O)n(-c2ccccc2OC)c(=O)[nH]c1=O`, the growth inhibition was -2.11%.

For the compound `CC(=O)OC1N=C(c2ccccc2)c2ccccc2NC1=O` (stereo unspecified), the growth inhibition was -5.27%. To `CCN(CC)c1ccc(N=Cc2c(O)n(-c3cc(OC)ccc3OC)c(=O)[nH]c2=O)cc1` belongs 26.8%.
